Measurements taken from PubChem BioAssay AID743279 (National Center for Advancing Translational Sciences (NCATS), 2014).
In all, about 360,000 compounds went through this assay and about 17,000 (4.7%) were called active. Roughly 5% stayed inconclusive and do not appear here. This is one part of a sample in which actives are shown more often than they occur. No stated cut-off is given here; in the data, active means activity change below about -50%; inconclusive means mostly about -30% to -49%; inactive means weaker than that.

experiment: qHTS for Inhibitors of Inflammasome Signaling: IL-1-beta AlphaLISA Primary Screen; conditions: THP-1 LPS/ATP IL-1B secretion, 16 h; at 57.5 µM, active compounds read low
Source text: Inflammasomes are a set of intracellular multi-protein complexes that enable autocatalytic activation of inflammatory caspases and drive the innate immune response to counter harmful agents. […] A qHTS assay, based on AlphaLISA technology, was developed to screen the Molecular Libraries Small Molecule Repository (MLSMR) to look for novel inflammasome inhibitors. The assay detects IL-1B using AlphaLISA anti-IL-1B acceptor and donor beads. A decreased emission signal, indicating reduced IL-1B secretion, is the desired outcome for this assay. NIH Chemical Genomics Center [NCGC] NIH Molecular Libraries Probe Centers Network [MLPCN] MLPCN Grant: MH095513 Assay Provider: Shyam Biswal Ph.D., Johns Hopkins University Immunity. 2012 Jul 27;37(1):85-95. PMID: 22819042 [2] Curr Pharm Des. 2012;18(16):2320-8. PMID: 22390695
Three microliters containing 3000 THP-1 cells were dispensed into the wells of solid, white, tissue culture treated Greiner 1,536-well plates. Library compounds and positive control, Glyburide, were pin-transferred (23 nL) by a Kalypsys pin-tool equipped with a 1,536-pin array, resulting in final compound concentration ranges of 2.5 nM to 57.5 uM. After 1 hr of cell culture incubation (37 °C, 5% CO2), 1 microL of 1 microg/mL lipopolysaccharide (250 ng/mL, final) and 5 mM ATP (1.25 mM, final) were added to stimulate the cells. After 16 hr of cell culture incubation with the compounds, 1.5 uL of anti-IL-1B acceptor beads (6 ug/mL, final) and biotinylated antibody (0.6 nM, final) were added to the plate, followed by a 1 hr incubation at ambient temperature. To detect the secreted IL-1B, 1.5 uL of AlphaLISA SA-Donor beads (24 ug/mL, final) were added, followed by 30 min of incubation in the dark at ambient temperature. The AlphaLISA signal was read by a PerkinElmer EnVision plate reader with an ultrasensitive luminescence detector and 1536 Plate HTS AlphaScreen aperture (excitation of 680nm and emission of 615nm).
On the % scale 0 is the no-effect control and ±100 the full control effect.

Compound	activity change
O=C1CC(c2ccccc2)C(=O)N2C(=O)CC(c3ccccc3)C(=O)N12 (stereo not drawn)	-11.1% (inactive)
O=C(Nc1ccccc1C(=O)Nc1ccncc1)c1ccc([N+](=O)[O-])cc1	-6.48% (inactive)
Cc1cccc(-n2c(=O)c3c(C)c(C)sc3n(CC(N)=O)c2=O)c1	16.6% (inactive)
CS/C(=C\[N+](=O)[O-])Nc1ccc(C)cc1	-131% (active)
C=CCn1c(SCC(=O)c2ccc(Br)cc2)nnc1C(C)NC(=O)Cc1ccc(OC)cc1 (stereo not drawn)	18.8% (inactive)
C#CCOCCOCCOCCNc1nc(N2CCN(C(=O)[C@H](C(C)C)n3cc(CCO)nn3)CC2)nc(N2CCN(C(=O)[C@H]([C@@H](C)CC)n3cc(CCCN=C(N)N)nn3)CC2)n1	-5.99% (inactive)
CC(=O)Nc1ccc(C(=O)N(C2=NC(C)CS2)c2ccc(Cl)cc2)cc1 (stereo not drawn)	inactive
CC(=NNC(N)=O)C1CC2CCC1CC2 (stereo not drawn)	-5.84% (inactive)
Clc1ncn(CCOc2ccccc2)c1Cl	-9.73% (inactive)
COc1ccc(NC(=O)C2Cc3c(-c4cccc(NC(C)=O)c4)ccnc3O2)cc1OC (stereo not drawn)	-14.1% (inactive)
Cc1ccc(C)c(S(=O)(=O)Nc2cc(C)on2)c1	-7.66% (inactive)
COc1ccc(Nc2cc(=O)oc3ccccc23)cc1	34.3% (inactive)
CCN(CC)S(=O)(=O)c1ccc(NC(=O)c2cccnc2Cl)c(NC(=O)c2cccnc2Cl)c1	-102% (active)
O=C(Nc1cc(F)ccc1F)c1ccc2c(=O)n3c(nc2c1)CCC3	-13.9% (inactive)
Cc1cc(Nc2ccc(N3CCOCC3)cc2)c2cccc(C)c2n1	-91.7% (active)
CCN1CCCC1CNC(=O)c1cc2cc(OC)c(OC)cc2[nH]1 (stereo not drawn)	-7.87% (inactive)
COc1cccc(NC(=O)C2(C)CCN2Cc2ccccc2Cl)c1 (stereo not drawn)	-11.6% (inactive)
COc1ccccc1NC(=O)/C=C/C(N)=O	-100% (active)
Cc1cc(C)c(C=NNc2nc3c([nH]2)c(=O)n(C)c(=O)n3C)c(C)c1	-9.11% (inactive)
Cc1cc(C)c2c(=O)n3c(nc2c1)C(CC(C)C)NC(=O)c1cc2ccccc2cc1-3 (stereo not drawn)	24.5% (inactive)
Cc1cccc(-n2c(SCC(N)=O)nc3c(c2=O)C2(CCCCC2)Cc2ccccc2-3)c1	-72.3% (active)

Compound	activity change
CCN(CC(=O)Nc1ccc(NC(C)=O)cc1)C(=O)C1CC(=O)N(c2ccc3c(c2)OCCO3)C1 (stereo not drawn)	-4.3% (inactive)
O=C(O)C(=Cc1ccc([N+](=O)[O-])cc1)CCc1ccccc1	0.991% (inactive)
CC(=O)Nc1ccc(C(=O)/C=C/c2ccc[nH]2)cc1	-9.5% (inactive)
O=C(COc1ccc(S(=O)(=O)N2CCCC2)cc1[N+](=O)[O-])N1CCCCC1	10.9% (inactive)
Cc1ccc(Nc2nc(Cl)c(C=O)s2)cc1	-13.1% (inactive)
COc1ccc(C(=O)NCC(=O)N/N=C/c2cccnc2)cc1	16.9% (inactive)
CCCCCn1nnnc1-c1nc2cc3ccccc3cc2[nH]c1=O	1.49% (inactive)
O=S(=O)(NCCc1ccccn1)c1cc(Cl)cc(Cl)c1O	0% (inactive)
CC12c3ccccc3C(c3ccccc31)C1C(=O)N(Cc3cccnc3)C(=O)C12 (stereo not drawn)	-50.6% (active)
N#Cc1nc(Cc2cccc3ccccc23)oc1NCc1ccc2c(c1)OCO2	-53.4% (active)
Cc1ccc(CNC(=O)Nc2nnc([C@H]3C[C@H](O)[C@@H](CO)O3)s2)cc1	3.84% (inactive)
COc1cc(C(=O)N(C)Cc2cccc(OC)c2OC)ccc1OCC(=O)Nc1cccc(C(F)(F)F)c1	-57.3% (active)
CCOc1cc2ccccc2cc1C(=O)Nc1ccccn1	9.73% (inactive)
CCN(CC)C(=O)C1=C(C)N(Cc2ccc(F)cc2)C(=O)C(CC(=O)NC2CCCC2)C1 (stereo not drawn)	3.15% (inactive)
O=C(Cc1ccccc1)NC(=S)Nc1ccc(N2CCCCC2)cc1	-8.88% (inactive)
O=C(CSCc1ccc(Br)cc1)Nc1ccc(S(=O)(=O)N2CCCCCC2)cc1	23.8% (inactive)
COC(=O)c1sc(-c2ccc(C(C)(C)C)cc2)cc1NC(=O)/C=C/C(=O)O	-98.5% (active)
Cc1ccc(CNC(=O)c2cccnc2Cl)cc1	55.4% (inactive)
COc1cc2ccccc2cc1C(=O)N(CCN(C)C)c1nc2c(F)cccc2s1	14.7% (inactive)
COC(=O)c1ccc(CNC(=O)Cn2cc(C)c(=O)[nH]c2=O)cc1	15.5% (inactive)
CCOc1ccc(S(=O)(=O)NCC2CCCO2)cc1 (stereo not drawn)	6.01% (inactive)

Compound	activity change
Cc1cc(-c2n[nH]c(=S)n2/N=C/C(Br)=C/c2ccccc2)n[nH]1	-103% (active)
Cc1ccc(N(C(=O)Cc2cccs2)C(C(=O)NCC2CCCO2)c2ccncc2)cc1 (stereo not drawn)	-6.16% (inactive)
COc1cnn(-c2ccc([N+](=O)[O-])cc2)c(=O)c1Cl	-16.9% (inactive)
C[C@@H]1CN([C@@H](C)CO)C(=O)c2cc(NS(C)(=O)=O)ccc2O[C@@H](C)CCCCO[C@H]1CN(C)C(=O)Nc1ccc2c(c1)OCO2	-2.98% (inactive)
CC(C)CC(=O)Nc1ccc(Cc2ccncc2)cc1	-7.35% (inactive)
O=C(NCc1ccco1)c1cccc(-c2ccc3nncn3c2)c1	0% (inactive)
COc1ccc2[nH]c(C(=O)N/N=C/c3cc(OC)c(OC)c(OC)c3)cc2c1	-6.28% (inactive)
C[C@@H]1ON(C)[C@H]2C[C@H]3c4cc(N5CCN(C)CC5)ccc4CCN3C(=O)[C@@H]12	-12.3% (inactive)
O=C(NCc1ccc(F)cc1)c1cc(C2CCCCN2C(=O)c2ccccn2)on1 (stereo not drawn)	42.4% (inactive)
CC(C)OCCCNC(=O)CN1C(=O)/C(=C/c2ccccc2F)Oc2ccccc21	14.1% (inactive)
Clc1ccc(Nc2ccc3ccccc3n2)cc1	-15.6% (inactive)
N#C/C(=C\c1ccc(-c2cccc([N+](=O)[O-])c2)o1)C(=O)NCCN1CCOCC1	-79.4% (active)
OCCCNc1nccc(-c2cc(Nc3cccc(Cl)c3)ncn2)n1	-1.28% (inactive)
COc1ccc(S(=O)(=O)N2CCCCCC2)cc1C(=O)N(C)Cc1cccc(OC)c1OC	-8.59% (inactive)
ClC1(Cl)CC1CSc1ncn[nH]1 (stereo not drawn)	-1.77% (inactive)
Cn1cc(CN2CCC(C(O)CCc3ccccc3)CC2)c(-c2ccccc2F)n1 (stereo not drawn)	-20.8% (inactive)
CCOC(=O)N1CCC(N2Cc3cccc(C(=O)Nc4c(C)cccc4CC)c3C2=O)CC1	-55.1% (active)
O=C(Nc1ccccc1C(=O)N1CCOCC1)c1ccc(Cl)cc1	12.7% (inactive)
O[C@H]1CN(Cc2cccs2)[C@@H](c2ccc(Cl)cc2)C[C@@H]1n1cc(C2CC2)nn1	30.3% (inactive)
CC(OC(=O)c1cccc(S(=O)(=O)N2CCOCC2)c1)C(=O)NCC1CCCCC1 (stereo not drawn)	-2.42% (inactive)
COC(=O)c1cc(S(=O)(=O)NC2CCN(Cc3ccccc3)CC2)cn1C	-1.73% (inactive)

Compound	activity change
CCOC(=O)N(Cc1ccccc1)C1CC1	8.58% (inactive)
C[C@@H]1CN([C@@H](C)CO)C(=O)c2c(c3ccccc3n2C)-c2ccccc2CO[C@H]1CN(C)C(=O)C1CC1	23% (inactive)
Cc1nc(Nc2ccccc2C)c2cnn(C)c2n1	5.45% (inactive)
CCCc1c(C)nc2scc(-c3ccc(Cl)cc3)n2c1=O	26.4% (inactive)
COc1ccc(NC(=O)C2(C)Cc3c(-c4cccc(NC(C)=O)c4)ccnc3O2)cc1OC (stereo not drawn)	-4.57% (inactive)
Oc1ccc(-n2nnnc2SCc2c(F)cccc2Cl)cc1	-11.4% (inactive)
CC(/C=N/NC(=O)c1cc(-c2ccc3ccccc3c2)n[nH]1)=C\c1ccco1	-29.4% (inactive)
NNC(=O)C1CCCn2c1nc1sc3c(c1c2=O)CCCC3 (stereo not drawn)	0% (inactive)
COc1ccc(CCNC(=O)C(Sc2ccccn2)c2ccccc2)cc1OC (stereo not drawn)	-6.65% (inactive)
COc1ccccc1-c1cc2nc(NCc3cccc(Cl)c3)ccn2n1	-19.9% (inactive)
COCCNC(=O)/C(C#N)=C/c1cccc(OCc2ccccc2)c1	-8.24% (inactive)
CN(C)Cc1ccc(F)cc1Sc1cc(Cl)ccc1Cl	4.08% (inactive)
COc1ccc(C(C)(NC(C)=O)c2nc(-c3ccc(S(C)(=O)=O)cc3)cs2)cc1 (stereo not drawn)	-7.6% (inactive)
CN(C)c1ccc(/C=N/NC(=O)c2ccc(Cn3cc(Br)cn3)o2)cc1	-53% (active)
Cc1nn(-c2ccccn2)c2c1C(c1ccncc1)C1=C(CC(C)(C)CC1=O)N2 (stereo not drawn)	-7.64% (inactive)
COc1ccc(C/C(C)=N/NC(=O)c2cc(C)oc2C)cc1	-3.42% (inactive)
Cc1cc(C)c(S(=O)(=O)N(C)CC(=O)NCC2CCCO2)c(C)c1 (stereo not drawn)	4.54% (inactive)
CCOC(=O)N1CCN(C(=O)c2ccc(CN(c3ccc(C)c(C)c3)S(C)(=O)=O)cc2)CC1	1.54% (inactive)
CCCCc1nccn1CCn1ccnc1CCCC	-1.41% (inactive)
N#C/C(=C\c1ccccc1C(F)(F)F)C(=O)Nc1ccccc1F	-50.4% (active)
